In PubChem BioAssay (NCATS):
Results filed as inconclusive are left out. A number with no mark means an inactive call. Active and inactive are the calls of the source. Calls come from the whole dose curve; as a rule, active = well fitted inhibition curve with a large enough effect; inconclusive = small, poorly fitted or top-dose-only effect; inactive = no such curve, though single readings can be large or run the other way.

The compounds below were run against Retinaldehyde dehydrogenase 3 (Homo sapiens) (UniProt P47895) (assay: qHTS for Inhibitors of the Aldehyde Dehydrogenase Family (ALDH1A3) Primary screen (AID 2061315;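 note: plate controls were DMSO vehicle for no effect and reference inhibitor for full effect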)). Details: ALDH inhibition qHTS; series mostly up to 56 µM; activity change, negative = inhibition: at the top concentration.

Q: COC(=O)[C@@H]1C2CC3c4[nH]c5ccccc5c4CCN3CC2CC[C@@H]1O (stereo not given in full) was tested. Which “activity change, negative = inhibition” value did it give?
A: Its value is 1.96%.

Q: CCc1ccc2oc(=O)cc(CN3CCN(c4ccccc4F)CC3)c2c1 was tested. Which “activity change, negative = inhibition” value did it give?
A: Its value is -2.35%.

Q: With COc1ccccc1NC(=O)c1ccc2ccccc2c1 as the compound, how does the “activity change, negative = inhibition” value read?
A: The value was -4.69%.

Q: For Cc1cccc(CNc2ncnc3ccc(-c4cccnc4)cc23)c1, which “activity change, negative = inhibition” value is on record?
A: The value was -1.67%.

Q: With Cc1ccc(S(=O)(=O)Nc2ccc(C(=O)Nc3nc(-c4ccccc4)cs3)c(Cl)c2)cc1 as the compound, how does the “activity change, negative = inhibition” value read?
A: The value was 1.67%.

Q: C/C(=C\c1ccc2c(c1)OCCO2)C1Nc2cccc3cccc(c23)N1 was tested. Which “activity change, negative = inhibition” value did it give?
A: Its value is 2.7%.

Q: Which “activity change, negative = inhibition” value does the source give for C[C@@H]1CN(S(=O)(=O)c2ccc3c(c2)OCCO3)CCN1S(=O)(=O)c1c(F)cccc1F here?
A: The value was 6.17%.

Q: With COc1ccccc1C1=Nn2c(nnc2-c2ccccc2C)SC1 as the compound, how does the Potency read?
A: Its Potency is “inactive”.

Q: With COc1ccc(-c2nnc3n2N=C(c2c(OC)cccc2OC)CS3)cc1 as the compound, how does the “activity change, negative = inhibition” value read?
A: Its value is -1.54%.

Q: O=c1ccc2ccc(OCCCCN3CCN(c4cccc5sccc45)CC3)cc2[nH]1 was tested. Which “activity change, negative = inhibition” value did it give?
A: The value was 11.2%.

Q: Which “activity change, negative = inhibition” value does the source give for Cc1nc(NCc2ccccc2)c2nc(-c3ccccc3)n(CCCN3CCOCC3)c2n1 here?
A: Its value is 4.03%.

Q: With COc1cc(O)c(C(CC(=O)N2CCC[C@H](C)C2)c2ccc3c(c2)OCO3)c(OC)c1 (stereo not given in full) as the compound, how does the “activity change, negative = inhibition” value read?
A: Its value is 0.165% [at 114 µM].

Q: Which “activity change, negative = inhibition” value does the source give for Cc1ccc(S(=O)(=O)Nc2cnccc2C(=O)Nc2ccccc2)cc1 here?
A: Its value is 7.39%.

Q: How did the “activity change, negative = inhibition” value turn out when Cc1cc2c(s1)c1cnn(Cc3ccc(F)cc3F)c(=O)c1n2C was run?
A: The value was -0.586%.

Q: Which “activity change, negative = inhibition” value does the source give for O=C(Cc1ccc(Cl)c(Cl)c1)Nc1ccc([S+](=O)([O-])Nc2ccc3[nH]ccc3c2)cc1 here?
A: The value was -1.24%.

Q: How did the “activity change, negative = inhibition” value turn out when CNc1oc(-c2ccc(-c3ccccc3)cc2)nc1C#N was run?
A: The value was 11%.

Q: How did the “activity change, negative = inhibition” value turn out when NCCCCNc1ncnc2ccc(-c3ccc4c(c3)OCO4)cc12 was run?
A: The value was -16.2%.

Q: Which “activity change, negative = inhibition” value does the source give for CC(=O)O[C@@H]1CC[C@@]2(C)C(CC[C@]3(C)C2[C@H](O)C=C2[C@H]4[C@@H](C)[C@H](C)CC[C@]4(C)CC[C@]23C)[C@@]1(C)C(=O)O (stereo not given in full) here?
A: Its value is -2.28% [at 28 µM].

Q: How did the “activity change, negative = inhibition” value turn out when O=[N+]([O-])c1cccc(CSc2nc3ncc(Br)cc3[nH]2)c1 was run?
A: Its value is 7.46%.

Q: Cc1noc(-c2ccc(-c3ccc(CC(=O)O)cc3)cc2)c1NC(=O)O[C@H](C)c1ccccc1Cl was tested. Which “activity change, negative = inhibition” value did it give?
A: The value was 83.9%.

Q: With CN(c1ccc(NC(=O)Nc2ccccc2)cc1)S(=O)(=O)c1cnn(-c2ccc(F)cc2)c1 as the compound, how does the “activity change, negative = inhibition” value read?
A: The value was -0.929%.

Q: For Cc1cc2c(s1)c1cnn(Cc3ccccc3F)c(=O)c1n2Cc1ccccc1F, which “activity change, negative = inhibition” value is on record?
A: Its value is 2.87%.

Q: For COc1ccnc(NC(=S)N2CCN(c3cc(C(F)(F)F)cc(C(F)(F)F)c3)CC2)c1, which “activity change, negative = inhibition” value is on record?
A: The value was 7.13%.

Q: How did the “activity change, negative = inhibition” value turn out when COc1cc(O)c(C(CC(=O)N2CCCC(C)C2)c2ccc(C)cc2)c(OC)c1 (stereo not given) was run?
A: The value was 15.7%.

Q: How did the “activity change, negative = inhibition” value turn out when CC(C)c1ccccc1-c1ncc(F)c(NCC2CCN(c3cnccn3)C2)n1 (stereo not given) was run?
A: The value was -1.81%.

Q: How did the “activity change, negative = inhibition” value turn out when Cc1ccc(OCCCn2c(CCNC(=O)C3CCCCC3)nc3ccccc32)cc1 was run?
A: The value was -15.9%.

Q: COc1ccc(C2Nc3ccccc3C(=O)N2Cc2ccco2)cc1COc1c(C)cc(NC(C)=O)cc1C (stereo not given) was tested. Which “activity change, negative = inhibition” value did it give?
A: The value was -6.79%.

Q: Which “activity change, negative = inhibition” value does the source give for COc1cccc(C2=Nn3c(nnc3-c3cc(OC)ccc3OC)SC2)c1 here?
A: Its value is 18%.

Q: For CC(=O)NCc1cc(Cl)c2cccnc2c1O, which “activity change, negative = inhibition” value is on record?
A: The value was -4.15%.

Q: For CCCn1c(C)nc2c(NCCO)nc(C)nc21, which “activity change, negative = inhibition” value is on record?
A: The value was 4.6%.

Q: With CC1=C(C(=O)Nc2nc3ccccc3s2)C2(CCCC2)N=C(Nc2nc3ccccc3o2)N1 as the compound, how does the “activity change, negative = inhibition” value read?
A: Its value is 6.41%.

Q: How did the “activity change, negative = inhibition” value turn out when CCCn1c(-c2ccc(F)cc2)nc2c(NC3CCN(Cc4ccccc4)CC3)nc(C)nc21 was run?
A: Its value is 4.4%.

Q: Which “activity change, negative = inhibition” value does the source give for COc1ccc(C2=Nn3c(nnc3-c3ccccc3F)SC2)cc1OC here?
A: The value was 12.4%.

Q: For CO[C@H]1C[C@@H]2CC[C@@H](C)[C@@](O)(O2)C(=O)C(=O)N2CCCC[C@H]2C(=O)O[C@H]([C@@H](C)C[C@@H]2CC[C@@H](O)[C@H](OC)C2)CC(=O)[C@H](C)/C=C(\C)[C@@H](O)[C@@H](OC)C(=O)[C@H](C)C[C@H](C)/C=C/C=C/C=C/1C, which “activity change, negative = inhibition” value is on record?
A: Its value is 2.84%.

Q: With O=C(Nc1ccc(-c2nc3ccccc3[nH]2)cc1)c1ccc2cc[nH]c2c1 as the compound, how does the “activity change, negative = inhibition” value read?
A: The value was 2.75%.

Q: For O=C(Nc1cccc(C(F)(F)F)c1)Nc1nnc(-c2ccncc2)s1, which “activity change, negative = inhibition” value is on record?
A: The value was 16.1%.

Q: How did the “activity change, negative = inhibition” value turn out when FC(F)(F)c1cccc(-c2nc(NCc3ccc(-c4ccnc(C(F)(F)F)c4)cc3)c3ccccc3n2)c1 was run?
A: Its value is -4.26%.

Q: With N#Cc1cc(NC(=O)Nc2nnc(-c3ccncc3)s2)ccc1Br as the compound, how does the “activity change, negative = inhibition” value read?
A: Its value is -21.2%.

Q: With COc1ccc(N2C[C@]34C=C[C@H](O3)C(C(=O)O)C4C2=O)cc1 (stereo not given in full) as the compound, how does the “activity change, negative = inhibition” value read?
A: Its value is -4.48%.

Q: For COc1ccc(NS(=O)(=O)c2ccc(C)cc2)cc1C(=O)Nc1nc(-c2ccccc2)cs1, which “activity change, negative = inhibition” value is on record?
A: The value was -6.47%.
